Compound activity from PubChem.
The list is not random: actives were taken first. Their share in the collection is about 2.9%.
rCAG binder: binders of r(CAG) RNA repeats, primary screen, biochemical, fluorescence | r(CAG) RNA repeat, TO-PRO-1 dye displacement fluorescence | inhibition, % at 3 µM | 370,000 tested, 1.3% active | AID 651821, 2012;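 active = inhibition above the plate cutoff, the mean of all test compounds on that plate plus 3 SD, cut at about 35% in these data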;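 also: 0% = DMSO alone and 100% = 100 µM mitoxantrone as full dye displacement; higher means more dye released from RNA so lower well fluorescence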
ZTA counter: blocks Epstein-Barr virus ZTA, an EBNA-1 counter-screen | ZTA-DNA binding, fluorescence polarization | P03206 | 320,000 tested, 0.15% active | inhibition, % at 11 µM; in the data active = inhibition above about 33%
Target sequence (P03206 whole entry, looked up): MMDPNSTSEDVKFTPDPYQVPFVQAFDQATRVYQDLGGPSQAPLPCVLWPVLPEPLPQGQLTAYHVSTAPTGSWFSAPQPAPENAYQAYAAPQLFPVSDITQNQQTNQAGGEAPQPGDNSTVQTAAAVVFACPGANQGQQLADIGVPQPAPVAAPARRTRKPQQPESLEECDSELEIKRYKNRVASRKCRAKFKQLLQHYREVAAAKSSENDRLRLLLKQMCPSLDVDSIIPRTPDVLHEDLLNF
PAFAH2 inh: PAFAH2 enzyme inhibitors, primary screen, biochemical, fluorescence polarization, human. 340,000 tested, 0.99% active. Platelet-activating factor acetylhydrolase 2, cytoplasmic (Homo sapiens), Q99487. AID 492956, 2010. inhibition, % at 3.39 µM. recombinant PAFAH2, FP-rhodamine activity probe;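 active = inhibition above the mean over all tested compounds plus 3 SD, cut at about 30% in these data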;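 also: inhibitors block probe labeling of enzyme so polarization drops; 0% = enzyme with DMSO and 100% = wells lacking PAFAH2 protein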
PAFAH1B3 FP inh: PAFAH1B3 enzyme inhibitors, primary screen, biochemical, fluorescence polarization, human; Platelet-activating factor acetylhydrolase IB subunit alpha1 (Homo sapiens), Q15102; recombinant PAFAH1B3, FP-rhodamine probe; AID 492972, 2010; inhibition, % at 3.39 µM; 340,000 tested, 0.28% active;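 active = inhibition above the screen-wide average of all tested compounds plus 3 SD, cut at about 25% in these data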;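 also: 0% = enzyme with DMSO only and 100% = wells lacking PAFAH1B3 protein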
Target sequence (Q15102 whole entry, looked up): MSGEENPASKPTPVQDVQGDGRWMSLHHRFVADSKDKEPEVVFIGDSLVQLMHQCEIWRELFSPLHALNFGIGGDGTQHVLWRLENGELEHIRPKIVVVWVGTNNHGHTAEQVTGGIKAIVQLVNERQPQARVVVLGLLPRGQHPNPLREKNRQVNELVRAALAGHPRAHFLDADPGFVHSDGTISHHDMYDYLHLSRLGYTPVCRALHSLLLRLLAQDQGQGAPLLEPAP
PAFAH1B2 FP inh: PAFAH1B2 enzyme inhibitors, primary screen, biochemical, fluorescence polarization, human; inhibition, % at 3.39 µM; Platelet-activating factor acetylhydrolase IB subunit alpha2 (Homo sapiens), P68402; 340,000 tested, 1.2% active; recombinant PAFAH1B2, FP-rhodamine activity probe;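 active = inhibition above the mean of all tested compounds plus 3 SD, cut at about 24% in these data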;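 also: 0% = enzyme with DMSO and 100% = wells lacking PAFAH1B2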
EBNA-1 inh: EBNA-1 DNA-binding inhibitors, primary screen, biochemical, fluorescence polarization; inhibition, % at 14.8 µM; 300,000 tested, 0.34% active; in the data active = inhibition above about 28%
rCAG bind conf: small molecules binding CAG repeat RNA – biochemical, fluorescence, confirmation. AID 652065, 2013. 4,300 tested, 70% active. r(CAG) RNA repeat, TO-PRO-1 dye displacement fluorescence. shares compounds with rCAG binder. inhibition, % at 3 µM;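 active = inhibition above a per-plate cutoff, the mean inhibition of sample wells plus 3 SD, cut at about 35% in these data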;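 also: loss of TO-PRO-1 fluorescence as compound displaces dye from 1x1 AA loop RNA; 0% = DMSO only wells and 100% = 100 µM mitoxantrone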
dCAG dye counter: displacement of TO-PRO-1 from CAG DNA duplex, counter-screen for rCAG RNA repeat binder project, biochemical, fluorescence, TO-PRO-1 dye, d(CAG) DNA oligo | shares compounds with rCAG binder | d(CAG) DNA oligo TO-PRO-1 dye displacement | 4,300 tested, 94% active | inhibition, % at 3 µM;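 active = inhibition above its plate's cutoff, the mean test-well inhibition plus 3 SD, cut at about 4.8% in these data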;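 also: 0% = DNA dye mix with DMSO and 100% = 100 µM mitoxantrone; hits displace the dye from DNA and so lower well fluorescence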
dCAG dye DR: inhibitors of DNA CAG/GTC TO-PRO-1 complex, dose response, counter-screen for rCAG RNA repeat binder project, biochemical, fluorescence, TO-PRO-1 dye; shares compounds with rCAG binder; DNA CAG/GTC duplex TO-PRO-1 dye displacement fluorescence; IC50, µM; 250 tested, 20% active; in the data active = IC50 below about 10 µM
* hit, by the source's call; i = inactive; / = no result shown.

SMILES	rCAG binder	ZTA counter	PAFAH2 inh	PAFAH1B3 FP inh	PAFAH1B2 FP inh	EBNA-1 inh	rCAG bind conf	dCAG dye counter	others
CCCC[C@@H]1C=C(C(=O)O)[C@H](c2ccc(Cl)c(Cl)c2)N1S(=O)(=O)c1ccc(C)cc1	79.9*	/	2.2	8.9	25.9*	/	69.3*	33.9*
CCCCCCCCN1C(=O)[C@H](CC(=O)NCc2cccc3ccccc23)C[C@@]2(C(=O)OCC)CCC=C12	4.5	/	/	/	/	/	/	/
COC(=O)c1sc(-c2ccc(C(C)(C)C)cc2)cc1NC(=O)COCC(=O)O	63.8*	16.2	/	/	/	4.4	73.0*	31.2*	dCAG dye DR=9.06*
COc1ccc(C2=NN(c3ccc(C(=O)O)cc3)C(c3ccc(OC)c(OC)c3)C2)cc1 (stereo not drawn)	39.2*	9.1	14.3	17.9	7.6	2.8	49.3*	14.2*
O=C(NCCCc1ccccc1)c1cccs1	-2.5	-15.8	4.8	7.6	2.6	-10.3	/	/
Cc1ccc(OCc2ccc(C(=O)NCc3cccnc3)cc2)cc1C	-2.5	22.0	8.9	6.6	-3.9	6.4	/	/
CC(c1ccccc1)c1nnc(NC(=O)Nc2ccccc2)s1 (stereo not drawn)	43.0*	-8.0	-16.1	2.4	0.1	-1.0	24.5	16.7*
CCOc1cc(/C=C(/NC(C)=O)C(=O)O)cc(Cl)c1OCc1ccc(Br)cc1	43.4*	31.9	9.6	3.7	5.9	11.0	32.8	6.7*
COc1cc(/C=C/c2ccc3c([N+](=O)[O-])cccc3n2)ccc1OCC(=O)O	9.3	-3.1	5.9	4.0	-2.8	-1.2	/	/
O=C1C2Sc3[nH]c(=O)sc3C(c3ccccc3)C2C(=O)N1c1ccc(Cl)cc1 (stereo not drawn)	35.9*	6.0	10.5	3.0	22.7	-9.2	25.3	8.7*
Nc1[nH]c(C(=O)c2ccccc2)c(-c2ccc(Cl)c(F)c2)c1C(=O)c1c[nH]c2ccccc12	7.9	/	/	/	/	/	/	/
COC1=C/C(=C/c2c(N)n3nc(-c4ccc(C)cc4)sc3nc2=O)C=CC1=O	62.6*	/	13.0	18.0	27.5*	/	58.8*	19.1*
COc1c(/C=C2\SC(=Nc3ccccc3Cl)NC2=O)cccc1[N+](=O)[O-]	36.8*	-3.5	20.4	10.3	6.3	2.3	70.7*	28.8*	dCAG dye DR=i
CCCCCCCCCCCCN1[C@@H](CC(=O)O)c2cc(F)ccc2S1(=O)=O	75.8*	9.6	-1.6	-3.0	31.0*	5.2	67.8*	24.1*
Nc1ccc2c(O)cc(S(=O)(=O)O)cc2c1	86.7*	/	53.5*	60.4*	37.2*	/	34.1	9.7*
Nc1cc(=O)[nH]c(SCC(=O)NC2CCCc3ccccc32)n1 (stereo not drawn)	3.4	-6.4	2.4	3.4	8.6	7.2	/	/
O=C(CCc1ccccc1)N[C@H]1[C@@H](O)CCC[C@]12C(=O)N(Cc1ccccc1)c1ccccc12	3.7	/	/	/	/	/	/	/
N#C/C(=N\Nc1ccc(Cl)cc1)C(=O)c1ccccc1	58.9*	-9.5	24.9	-3.0	4.1	6.5	58.0*	14.0*
Cc1cc(=O)oc2c3c(cc(OCC(=O)NCc4ccccc4)c12)OC(C)(C)CC3	-4.0	19.2	19.5	14.7	10.1	3.9	/	/
CN(CCO)C1CN(Cc2cn(Cc3ccccc3F)nn2)S(=O)(=O)C1 (stereo not drawn)	-1.5	/	/	/	/	/	/	/
O=C(COC(=O)c1cc(-c2cccs2)nc2ccccc12)NCc1ccco1	18.4	-2.5	-12.6	3.6	-3.0	-8.2	/	/
O=C(O)c1ccc(NC2=C/C(=N/S(=O)(=O)c3ccccc3)c3ccccc3C2=O)cc1	60.7*	/	47.9*	63.4*	30.3*	/	37.6*	11.4*
